According to PubChem BioAssay AID493034 (The Scripps Research Institute Molecular Screening Center, 2011):
Screen size: about 2,400 compounds; about 2,200 (92%) were called active. The set was probably picked from earlier hits. Some of the results follow. Values without a mark were called inactive.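 The calls were made as follows: active = mean inhibition over triplicate runs exceeds the cutoff derived for the earlier primary screen (cut at about 25% in these data); inactive = the rest.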

Biological target: Platelet-activating factor acetylhydrolase IB subunit alpha2 (Homo sapiens) (UniProt P68402)
Assay: inhibition of human PAFAH1B2 catalytic subunit – biochemical, fluorescence polarization, FP-rhodamine probe, triplicate, confirmation (AID 493034);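 also: 0% = enzyme with DMSO and 100% = wells lacking PAFAH1B2 protein; inhibitors lower polarization by leaving the probe unbound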
Settings: recombinant PAFAH1B2, FP-rhodamine probe fluorescence polarization; at 3.39 µM; hits give high values

Chain of Platelet-activating factor acetylhydrolase IB subunit alpha2 (Homo sapiens) (P68402 whole entry, looked up): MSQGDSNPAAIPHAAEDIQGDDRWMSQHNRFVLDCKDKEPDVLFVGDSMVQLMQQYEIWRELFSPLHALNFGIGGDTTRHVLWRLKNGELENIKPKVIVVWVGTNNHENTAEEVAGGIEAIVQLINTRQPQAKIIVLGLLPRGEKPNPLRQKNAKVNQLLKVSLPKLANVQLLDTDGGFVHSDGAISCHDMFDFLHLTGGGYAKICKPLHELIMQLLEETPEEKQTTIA

Row | SMILES | inhibition
1 | Oc1ccc(C23CC4CC(CC(C4)C2)C3)cc1O | 33.2% (active)
2 | CCOc1cc2[nH]c(=O)n(CCCC(=O)NCc3ccc(OC)cc3)c(=O)c2cc1OCC | 3.79%
3 | CCN(C(=O)COC(=O)c1cc(NS(=O)(=O)c2ccc(Cl)c([N+](=O)[O-])c2)ccc1O)C1CCCCC1 | 36.1% (active)
4 | Cc1nc(N)nc(N)c1/C=C/C(C)(C)c1ccc(Cl)cc1 | 66.2% (active)
5 | Cc1ccc(CN=C2NC(=O)C(CC(=O)NCCc3ccccc3)S2)cc1 (configuration not stated) | 51.6% (active)
6 | CS(=O)(=O)C1=NSC2=NC(=O)/C(=C\c3cccn3-c3ccc(Cl)cc3)C(=N)N21 | 55.9% (active)
7 | Cc1ccc2[nH]c(C(=O)O)c(NC(=O)[C@@H]3C[C@@H]3c3ccccc3)c2c1 | 17.5%
8 | Cc1ccc(S(=O)(=O)n2oc(=O)c(C3CCCCC3)c2N)cc1 | 23.5%
9 | O=C(O)c1cccc(COc2ccc3c(c2)CCC3)c1 | 40% (active)
10 | O=C(CSc1nc(C2CC2)nc2ccccc12)Nc1ccc2c(c1)OCCO2 | 1.2%
11 | C=CC[C@H](CC(=O)N(CCO)Cc1ccccc1)C(=O)N[C@H](COC(=O)[C@@H](CC=C)Cc1ccc(F)cc1)Cc1ccccc1 | 58% (active)
12 | C=C1C(=O)[C@@]23[C@H](O)C[C@@H]4C(C)(C)CC[C@H](O)[C@]4(C)[C@@H]2C[C@H](O)[C@@H]1[C@H]3O | 69.2% (active)
13 | O=C(O)C1=C[C@H](c2ccc(C(F)(F)F)cc2)C[C@H](OCc2ccc(CO)cc2)O1 | 26% (active)
14 | S=c1[nH]cnc2sc(-c3ccccc3)cc12 | 37.9% (active)
15 | CCC(=O)Nn1cnc2c(c1=O)C1(CCCCC1)Cc1ccccc1-2 | 19.9%
16 | CN(C)c1ccsc1C(=O)NNS(=O)(=O)c1ccc(Cl)cc1 | 17.9%
17 | O=C1OC(c2ccccc2)=N/C1=C/c1cccc(OC(=O)c2cccs2)c1 | 15.5%
18 | O=C(O)CCn1cc(/C=C/C(=O)c2ccc(Cl)cc2)c(-c2cccc(Br)c2)n1 | 47.4% (active)
19 | C[C@H](CO)N1C[C@H](C)[C@@H](CN(C)C(=O)Nc2ccc(C(F)(F)F)cc2)Oc2c(NC(=O)Nc3ccc4c(c3)OCO4)cccc2C1=O | 44.2% (active)
20 | CC1(C)Cc2ccccc2C2=C(C(=O)N3CCCCCC3)C(=O)C(=O)N21 | 64.2% (active)
21 | N#Cc1c(-c2ccccc2)nc(SCC(=O)Nc2ccc(OC(F)(F)Cl)cc2)[nH]c1=O | 76.1% (active)
22 | CC(C)c1ccc(C(C)NCCS(=O)(=O)c2ccc(Cl)cc2)cc1 (configuration not stated) | 18.1%
23 | CC(NC(=O)COC(=O)C12CC3CC(CC(Br)(C3)C1)C2)c1ccccc1 (configuration not stated) | 31% (active)
24 | Cc1ccccc1S(=O)(=O)N1[C@@H](c2ccc(Br)cc2)C(C(=O)O)=CC[C@H]1c1ccc(Cl)cc1 | 83.2% (active)
25 | CCOC(=O)C(CC(=O)O)=C(c1ccccc1)c1ccccc1 | 17.7%
26 | S=c1[nH]nc(-c2ccc(Cl)cc2)n1Cc1ccccc1 | 32% (active)

Row | SMILES | inhibition
27 | N#Cc1c(NC(=O)C2CC=CCC2C(=O)O)sc2c1CCCCCC2 (configuration not stated) | 41.1% (active)
28 | CCCCn1c(N)c(N(CC(C)C)C(=O)CN2C(=O)NC3(CCC(C(C)(C)CC)CC3)C2=O)c(=O)[nH]c1=O (configuration not stated) | 16.4%
29 | COc1ccc(/C=C2\SC(=O)N(CCCC(=O)Nc3cc(Cl)ccc3C(=O)O)C2=O)cc1 | 40.3% (active)
30 | CC(C)(C)OC(=O)[C@H]1[C@H](c2ccc([N+](=O)[O-])cc2)C2(C(=O)c3ccccc3C2=O)C2c3ccccc3C=NN21 (some centres not stated) | 73.7% (active)
31 | O=C(O)c1ccc(Cl)c(S(=O)(=O)N(Cc2ccccc2)c2ccc(F)cc2)c1 | 22.7%
32 | Cc1ccc(S(=O)(=O)Oc2ccc(C3C4=C(CCCC4=O)N(CCC(=O)O)C4=C3C(=O)CCC4)cc2Cl)cc1 | 33.9% (active)
33 | CCn1c(SCC(N)=O)nc2c(c1=O)C1(CCCC1)Cc1ccccc1-2 | 20.1%
34 | Cc1ccc(S(=O)(=O)N2CCC(=O)N(C(COC(=O)Nc3ccccc3)Cc3ccccc3)CC2)cc1 (configuration not stated) | 32.5% (active)
35 | CC1(c2ccc(Cl)cc2)NC(=S)N2C1NC(=S)N2c1ccccc1 (configuration not stated) | 18.1%
36 | CC(C)(c1ccc(O)cc1)c1ccc(O)cc1 | 42.2% (active)
37 | C=C[C@]1(C)C=C2CC[C@H]3[C@@](C)(CCC[C@@]3(C)C(=O)O)[C@@H]2CC1 | 30.9% (active)
38 | O=S(=O)(Nc1ncccn1)c1ccc(NC(=S)NCCc2ccc(Cl)cc2)cc1 | 36.6% (active)
39 | CC1CCN(S(=O)(=O)c2ccc(NC(=O)CSc3nnnn3C)cc2)CC1 | 33.1% (active)
40 | O=C(O)c1ccn2c(C(=O)c3ccc(Cl)cc3)c(-c3ccccc3)cc2c1 | 62.6% (active)
41 | CCc1cccc(Nc2cnn(C34C[C@@H]5C[C@@H](CC(CC(=O)O)(C5)C3)C4)c(=O)c2Cl)c1 | 20.4%
42 | CCOC(=O)N1CCN(C(=O)c2ccccc2NC(=O)COc2ccccc2)CC1 | 1.01%
43 | CCN(Cc1ccccc1)C(=O)COC(=O)c1cc(S(=O)(=O)Nc2ccccc2OC)ccc1O | 23.2%
44 | CC(=O)N1CCOc2ccc(S(=O)(=O)NCCc3ccc(C)cc3)cc21 | 23.7%
45 | CC(=O)C[C@H](O)CC(=O)[C@H]1OC(=O)CCCCCCCCc2ccccc21 | 31.4% (active)
46 | Cc1ccc(S(=O)(=O)CCC(=O)NCCN2C(=O)S/C(=C/c3ccc(F)cc3)C2=O)cc1 | 21.1%
47 | O=C(/C=C/c1ccccc1)CC(O)(c1ccccc1)C(F)(F)F (configuration not stated) | 38.1% (active)
48 | O=C(O)c1cc(NC(=S)NC(=O)C(c2ccccc2)c2ccccc2)ccc1Cl | 20.9%
49 | Cc1ccc(COc2ccc(/C=N/O)cc2)cc1 | 22.1%
50 | NC(=O)CSc1ccc(Br)cc1 | 39.5% (active)
51 | Cc1ccc(CSc2nnc(NC(=O)C3COc4ccccc4O3)s2)cc1 (configuration not stated) | 21.4%
52 | CC(NC(=O)c1cc2cc(Br)ccc2oc1=N)c1ccccc1 (configuration not stated) | 21.8%

Row | SMILES | inhibition
53 | Cc1nn(-c2ccccc2)c2c1CC(=O)Nc1ccccc1-2 | 23.1%
54 | CCOC(=O)C1CCCN(C(=O)Cc2c(C(=O)O)[nH]c3ccccc23)C1 (configuration not stated) | 28.4% (active)
55 | Cc1ccc(C)c(Cn2nnc3c(=O)[nH]c(C(=O)NCC4CCCO4)nc32)c1 (configuration not stated) | 5.01%
56 | CCCCOc1ccc(S(=O)(=O)NC(=O)NCc2ccc(OCCC)cc2)cc1 | 32.1% (active)
57 | Cc1ccc(-c2csc(NCCn3c(C)nc4cc(C(F)(F)F)ccc43)n2)cc1 | 23.5%
58 | CC(Oc1ccc(Cl)cc1)C(=O)OCC(=O)Nc1ncc(Cl)cc1Cl (configuration not stated) | 23.2%
59 | Cc1ccc(CNC(=O)Nc2ccc(Cl)cc2)cc1 | 1.92%
60 | CC1=C(C(=O)OCC(Br)(Br)Br)C(c2cccc([N+](=O)[O-])c2)NC(=O)N1CCCC(=O)O (configuration not stated) | 90.6% (active)
61 | O=C(Oc1ccc(-c2ccccc2)cc1)c1ccco1 | 23.7%
62 | Cc1ccc(-n2cccc2/C=C2\C(=N)N3N=C(c4ccco4)SC3=NC2=O)cc1 | 38.1% (active)
63 | CCCCNC(=O)Oc1ccc(C(=O)N2c3ccccc3NC(=O)C2C)cc1 (configuration not stated) | 41.2% (active)
64 | CCN(CC)S(=O)(=O)c1ccc(C(=O)NNC(=O)C2CCN(S(=O)(=O)c3ccc(Cl)cc3)CC2)cc1 | 37.9% (active)
65 | O=C(CCN1C(=O)/C(=C/c2ccccc2Cl)SC1=S)NC1=NCCS1 | 6.52%
66 | CC(C)CCNC(=O)Cc1c(C(=O)O)[nH]c2ccc(Cl)cc12 | 43.9% (active)
67 | N=c1c(S(=O)(=O)c2ccc(Cl)cc2)cc2c(=O)n3ccccc3nc2n1CCN1CCOCC1 | 22.3%
68 | O=C(O)c1ccc(CSCc2ccccc2Cl)o1 | 14.4%
69 | O=C(O)c1[nH]c2ccccc2c1C(c1ccccc1)c1c(C(=O)O)[nH]c2ccccc12 | 75.9% (active)
70 | Cc1noc(NS(=O)(=O)c2ccc(NC(=O)CC34CC5CC(CC(Br)(C5)C3)C4)cc2)c1C | 30.9% (active)
71 | OC(c1ccccc1)(c1ccc(F)cc1)C(c1ccccc1)N1CCOCC1 (configuration not stated) | 21.9%
72 | CC(C)(C)C1CCC2(CC1)C(C#N)=C(SCC(=O)Nc1ccccc1)NC(=O)C2C#N (configuration not stated) | 55% (active)
73 | CC1CCC2C(C1)c1sc(=O)[nH]c1SC2(C)C (configuration not stated) | 55.2% (active)
74 | O=C(C[C@@H]1C/C=C\C[C@@H](Cc2ccc(F)cc2)C(=O)OC[C@@H]2CCCN2C1=O)NCCO | 26.9% (active)
75 | O=C(O)c1ccn2c(C(=O)c3ccccc3)c(-c3ccccc3)cc2c1 | 27.1% (active)
76 | O=c1c2c(nc3cc(-c4ccc(Cl)cc4)[nH]n13)CCS2 | 11.7%
77 | CCCCCCCCN1[C@@H](CC(=O)O)c2ccc(C(F)(F)F)cc2S1(=O)=O | 21.7%
